DRD3 antagonist: blocks the human D3 dopamine receptor | max response, negative = inhibition, % | AID 652054 | hit rate 2.5% among 360,000 | D3R cells, DiscoveRx beta-arrestin luminescence, antagonist mode; stronger effect = lower value; in the data active means max response below about -50%; inconclusive means no clear call, values can overlap the other calls
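Cells expressing the human receptor were seeded at 1500 cells/well, incubated overnight at 37 degrees C in 5% CO2, then exposed to library compounds with dopamine controls for 90 minutes at 37 degrees C before luminescent detection.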
GLP1R inv ag: GLP-1 receptor (human) inverse agonism. Potency, µM (series often up to 38.3 µM), most hits filed as inhibitors. HEK293 GLP-1R CRE-luciferase, luminescence, 24 h; GLP-1R form is constitutively active. hit rate 1.6% among 410,000. P43220. AID 624417; further: nearly all actives have a fitted effect of over 55% in size
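qHTS in 1536-well format: reporter HEK293 cells expressing constitutive GLP-1R activity in DMEM + 10% Nu serum, 24 hr with compounds at 37 deg C, luminescence read after 12 min with detection reagent.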
D3 ag: activates the human D3 dopamine receptor. P35462. hit rate 0.58% among 410,000. max activation, %. D3R DiscoveRx beta-arrestin cells, luminescence, 90 min; in the data active means max activation above about 30%
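Agonist mode: compounds and dopamine controls were applied to plated cells for 90 min at 37 degrees C after an overnight attachment at 1500 cells/well. Luminescent read-out followed 30 - 60 minutes at room temperature with DiscoveRx detection reagent.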
HEK293 tox: cytotoxicity in counter-screen for GLP-1R inverse agonists. hit rate 0.13% among 410,000. AID 624418. Potency, µM (doses to about 38.3 µM), most hits filed as inhibitors. HEK293 cAMP-luciferase reporter cells, luminescence, 24 h;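 further: loss of luciferase light is scored as toxicity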
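Seeding density was 200 cells/uL; after overnight-length (12 h) culture, 23 nL compounds went on for 24 h at 37 °C. Readout used a luciferase detection reagent, luminescence taken after 12 min at room temperature.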
ClpP mod: qHTS Assay for Activators of ClpP. Potency, µM (titrated, usually from 57.5 µM). AID 651965, 2013. ATP-dependent Clp protease proteolytic subunit (Bacillus subtilis (strain 168)), P80244. purified B. subtilis ClpP, FRET peptide cleavage, 20 min. hit rate 1.9% among 340,000; active means well fitted falling curve with a large enough effect; inconclusive means small, poorly fitted or top-dose-only effect; inactive means no such curve, though single readings can be large or run the other way; further: the source files actives as falling curves though it sought activators and does not explain the sign; nearly all actives have a fitted effect of over 65% in size
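FRET quenching reversal measured ClpP activation: 10 microg/mL B. subtilis ClpP at pH 8 with the FRET-FV decapeptide, read at 430 nm after 320 nm excitation. The 20-min minus 0-min signal was scaled between DMSO/no-enzyme wells and ADEP (5.8 microM final).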
GLP1R ag: agonists of human GLP-1 receptor; Potency, µM (titrated, usually from 45.6 µM), most hits filed as activators; hit rate 0.007% among 380,000; HEK293 GLP-1R CRE-luciferase, luminescence, 4-6 h; cells express a hypersensitive GLP-1R form; P43220
Numbers stand for hits; - = inactive; ? = inconclusive; . = no result given; [ ] = remark or other dose. Rows were chosen to be rich in hits. Some 5.7% of all compounds tested hit in one or more screens of this group. Unless noted, the call rests on the fitted dose curve; in most records, active means well fitted curve in the direction sought with a large enough effect; inconclusive means small, poorly fitted or top-dose-only effect, or another doubt; inactive means no such curve, though single readings can be large; an effect the other way counts as inactive or inconclusive.

SMILES	DRD3 antagonist	GLP1R inv ag	D3 ag	HEK293 tox	ClpP mod	GLP1R ag
C=CCOC(=O)C1=C(C)NC(C)=C(C(=O)OCC=C)C1c1ccco1	-	11µM	-	-	?	-
COc1ccccc1NC(=O)c1ccc(NC(=O)CN2CCCCC2)cc1	-	?	-	-	.	-
CC(=O)c1ccc(NC(=O)Cn2ncc3c4ccccc4n(Cc4ccccc4)c3c2=O)cc1	.	-	-	-	?	.
Cc1cc(C(F)(F)F)nc(SCC(=O)Nc2cc(C)on2)n1	-	-	-	-	-	-
CCOc1ccccc1NC(=O)c1ccc2ccccc2c1	-	-	-	-	.	-
CN(Cc1ccccc1)C(=O)c1ncn(Cc2ccccc2)c1C(=O)N(C)Cc1ccccc1	-	?	45	-	-	-
Cc1ccc(C)c(NC(=O)Cn2c(=O)n(CCCS(=O)(=O)C3CCCCC3)c(=O)c3ccccc32)c1	.	-	-	-	-	-
COc1ccc(OC)c(/C(O)=C/C(=O)C(=O)Nc2ccccc2OC)c1	-66.7	-	-	-	-	-
Cc1ccc(C(C)C)c(OCCOCCN2CCNCC2)c1	-	-	-	-	-	-
CC(=O)N[C@@H](CC(=O)N[C@@H](CCC(=O)O)C(=O)O)C(=O)O	.	.	-	.	.	.
COc1ccc(CNc2ncnc3c2c(-c2ccccc2)cn3-c2cccc(C)c2)cc1	.	-	-	-	-	.
O=c1c2ccccc2sn1-c1ccccc1	-98	10µM	-	?	-	-
CCCC[C@H](CC(=O)c1ccccc1)[C@@H](OC(C)=O)C(=O)Oc1c(C(C)C)cccc1C(C)C	-	3.5µM	-	-	-	-
COc1ccc(/C=C2/SC(=S)N(CCCC(=O)Nc3ccc(O)cc3)C2=O)cc1	-	5.62µM	-	?	-	-
O=C(Cn1nc(-c2ccccc2)ccc1=O)NCCN1CCN(c2cccc(Cl)c2)CC1	-60.2	-	-	-	-	-
Cc1ccccc1N1CCN(Cc2ccc(Br)o2)CC1	-58	?	-	-	-	-
COc1cccc(C=Nc2ccccc2C(=O)Nc2nccs2)c1OC	-74	-	-	-	32µM	-
CS(=O)(=O)c1nc(-c2ccccc2)cc(C(F)(F)F)n1	-120.0	?	-	?	-	-
COc1ccc(OC)c(NC(=O)c2nc(SCc3ccccc3F)ncc2Cl)c1	.	-	-	-	-	.
Cc1ccc2c(c1)ncc[n+]2CC(=O)c1ccc(Cl)cc1Cl	.	.	.	.	-	.
CCN(CC)CCOC(=O)c1ccc(NC(=O)CCNC(=O)Cn2ccc3ccccc3c2=O)cc1	-64.1	-	-	-	-	-
CN(CC(=O)Nc1ccc(OC(F)(F)F)cc1)C(=O)Cc1ccc2c(c1)CCC2	-	5.6µM	-	-	-	-
CCCCn1c(SCC(=O)Nc2nnc(C(C)C)s2)nc2c1c(=O)n(C)c(=O)n2C	-	-	41	-	-	-
O=[N+]([O-])c1ccc(N2CCCCC2)cc1	-	-	-	-	.	-
OCCN1CCN(CCCN2c3ccccc3CCc3ccccc32)CC1	-125	?	-	-	-	-
SMILES	DRD3 antagonist	GLP1R inv ag	D3 ag	HEK293 tox	ClpP mod	GLP1R ag
Cc1ccc(-c2cc(C(F)F)nc(NCc3cccnc3)n2)cc1	-	?	-	-	14.1µM	-
CCOc1ccc2[nH]c(=O)c(CN(CCO)C(=O)c3ccccc3F)cc2c1	-	-	-	-	32µM	-
CCOc1ccc(C(=O)C(CCC(CN(C)C)C(=O)c2ccc(OCC)cc2)CN(C)C)cc1 (configuration not stated)	-84.9	1.58µM	-	-	-	-
O=C(Oc1ccc(/C=N/NC(=O)c2ccccn2)cc1)c1ccc(Br)cc1	-	-	-	-	-	-
Cc1ccccc1-c1cnc(C(O)c2c(C)cccc2C)[nH]1 (configuration not stated)	-52.3	?	-	-	-	-
COc1cc(NC(=O)NC(C)c2c(-n3cccc3)sc3c2CCCC3)cc(OC)c1OC (configuration not stated)	.	11µM	-	-	-	.
CC(=O)NCCCS(=O)(=O)O	.	.	-	.	.	-
COc1cc2c(cc1OC)C(c1oc(-c3ccc(-c4cc(Cl)ccc4Cl)o3)cc1C)=NCC2	.	.	.	.	-	.
CC1=NNC(=O)/C1=C\c1cn(-c2ccccc2)nc1-c1ccc(F)cc1	-69	?	-	?	-	-
CCOC(=O)c1c(NC(=O)c2nc(SC)ncc2Cl)sc(C)c1C	.	-	-	-	-	.
CCCCNC(=O)CCCn1c(=O)c2ccccc2n(CC(=O)Nc2ccccc2OCC)c1=O	.	-	-	-	-	-
COc1ccc(-c2cn3c(n2)sc2cc(C(=O)NC4CCCCC4)ccc23)cc1	.	-	-	-	?	.
OC(COC(c1ccc(F)cc1)c1ccc(F)cc1)CN1CCc2ccccc2C1 (configuration not stated)	-	?	-	-	-	-
Cc1cc2c(c(=O)n1C)C(Cc1ccccc1)C(C#N)=C(N)O2 (configuration not stated)	-	-	-	-	28µM	-
COc1ccc(CN([C@H](CO)CC(C)C)S(=O)(=O)N(Cc2ccccc2)[C@H](CO)CC(C)C)cc1	-	4.5µM	-	?	-	-
Nc1ccc(C2CCCc3nonc32)c2nonc12 (configuration not stated)	-63	-	-	-	-	-
CCOC(=O)c1c(NC(=O)c2nc(SCC)ncc2Cl)sc2c1CCCC2	.	-	-	-	-	.
O=C(N/N=C\c1ccncc1)c1ccccc1O	-	-	-	-	.	-
Cc1cc2c(cc1C)-n1nnnc1C(N1CCCNCC1)C(=O)N2 (configuration not stated)	-	-	-	-	-	.
Cc1ccc(C)c(N2CCN(c3nc4ccccc4c(=O)n3-c3ccc(Cl)cc3)CC2)c1	.	-	-	-	-	.
S=C(Nc1cccc(Br)c1)c1ccccc1	-	13µM	-	-	-	-

High-throughput results (PubChem)
